# Out of some 2,300 compounds screened, about 1,200 (52%) were called active. The set was probably picked from earlier hits. The list shows a part of the results. Potency and affinity values are given separately. Values without a mark were called inactive. No rule for the calls is given here.
# Assay: mammalian cell cytotoxicity, dose response, cytotoxicity control for M. tuberculosis inhibitor project (AID 435019);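 also: 0% = background wells and 100% = vehicle-treated cells; lower values mean fewer viable cells so more cytotoxicity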
# Conditions: cytotoxicity counter-screen; series mostly up to 40 µM; viability: at the top concentration
row,SMILES,viability
1,COc1ccc(C(=O)COC(=O)[C@H](C)Nc2ccc(C(F)(F)F)cc2[N+](=O)[O-])cc1,97.9%
2,COC(=O)c1ccc(Cn2cc(C(F)(F)F)cc([N+](=O)[O-])c2=O)cc1,101%
3,CCOC(=O)CSc1nsc(SCC(=O)OCC)c1C#N,96.2%
4,CCOc1ccc(N=c2scc(-c3ccccc3)n2CCO)cc1,96%
5,Oc1ccc2cc(Br)ccc2c1CN1CCCC1,84.9%
6,CSc1cc(-c2ccncc2)nc(-c2ccc(Cl)cc2)c1,84.4%
7,Cc1ccnc(NC(=O)CCc2c[nH]c3ccccc23)c1,82.8%
8,Cn1ccc(=Nc2ccc(NC(=O)c3ccc(N=c4ccn(C)c5ccc([N+](=O)[O-])cc45)cc3)cc2)cc1,90.8%
9,CCOC(=O)C1CCCN(c2ncnc3c2cnn3-c2ccc(OC)cc2)C1 (centres undefined),98.5%
10,COc1ccc(-c2nnc(SCC(=O)N3CCc4ccccc4C3)o2)cc1,85.6%
11,CCOC(=O)N1CCN=C1SCc1ccc(C(F)(F)F)cc1,94.8%
12,COc1ccc(-c2nnc(NC(=O)c3ccc([N+](=O)[O-])o3)o2)c(OC)c1,82.6%
13,O=[N+]([O-])c1ccc(-n2cnc3ccccc32)c([N+](=O)[O-])c1,95%
14,Cc1ccc(S(=O)(=O)N(C)c2ccc(OCC(=O)OCc3ccc(C#N)cc3)cc2)cc1,95.1%
15,CC(/C=C/c1ccccc1)=N\NC(N)=S,93.2%
16,CC1CCC/C(=N\NC(=S)Nc2ccccc2)C1 (centres undefined),88.5%
17,O=C(OCCN1C(=O)c2ccccc2C1=O)c1cc2ccccc2o1,99.3%
18,Cc1ccnc(N2CCC(C(=O)Nc3cccc(C(F)(F)F)c3)CC2)n1,84.4%
19,CCN(CC)S(=O)(=O)c1ccc(/C=C/C(=O)OCC#N)cc1,91.9%
20,CCOC(=O)c1c(/N=C/N(C)C)sc(/C=N/Nc2ccccc2)c1-c1ccccc1Cl,83.2%
21,CCOC(=O)NNc1ccccc1,101%
22,COC(=O)C1C2c3ccccc3OC1(C)N=c1s/c(=C/c3cnn(C)c3C)c(=O)n12 (centres undefined),96.6%

row,SMILES,viability
1,CCc1cc2c(=O)c(-c3cnn(-c4ccccc4)c3)c(C)oc2c(CN2CCCCC2)c1O,93.9%
2,CC(NC(=O)c1ccccc1Br)C1CC2CCC1C2 (centres undefined),91.3%
3,O=C(OCc1nc2ccccc2s1)c1ccc(Br)o1,93%
4,Cc1cc(/C=C/C(=O)O)c(C)n1-c1ccc(Cl)cc1,95.7%
5,CNc1cccccc1=S,90.6%
6,NC(=O)CSc1nnc(COc2ccc3ccccc3c2)o1,92.6%
7,Cc1c(O)c(=O)n(-c2ccccc2)n1C,99.9%
8,COc1ccc2c(c1)CCc1c(C(=O)Nc3c(C)n(C)n(-c4ccccc4)c3=O)noc1-2,91.4%
9,CC(C)(C)c1ccc(C(=O)CSc2n[nH]c(=O)[nH]c2=O)cc1,90.6%
10,Cc1ccccc1Cn1ccc(=NCc2ccccc2)cc1,94.5%
11,CC(=O)n1cc(/C=C2/N=C(c3ccccc3)OC2=O)c2ccccc21,87.7%
12,O=C(CN1CCCCC1)Nc1nnc(-c2ccc([N+](=O)[O-])cc2)s1,84.5%
13,Cc1ccc(NC(=O)Cc2ccc(-c3ccccc3)cc2)nc1,92.4%
14,CSc1cccc(NC(=O)CCS(=O)(=O)c2cccc3nonc23)c1,92.1%
15,COC(=O)c1ccc(-n2cnc3ccccc32)nc1,85%
16,COc1ccc(N2CCN(C(=O)c3ccc(CNc4c(N5CCOCC5)c(=O)c4=O)cc3)CC2)cc1,94.8%
17,CN(C)c1ccc(/C=C2\N=C(C(C)(C)C)OC2=O)cc1,92%
18,CCC(C)N1CCC2(CC1)N=c1c(c3c4c5c(C)c(O)c3c(O)c1=NC(=O)C(C)=CC=C[C@H](C)[C@H](O)[C@@H](C)[C@@H](O)[C@@H](C)[C@H](OC(C)=O)[C@H](C)[C@@H](OC)C=CO[C@@](C)(O5)C4=O)N2 (some centres undefined),85.8%
19,Cc1c2c(nc3ccccc13)CCC(C)C2 (centres undefined),90.5%
20,O=C1C(c2ccccc2)=[N+]([O-])c2ccccc21,88.2%
21,COc1ccc(C2CC(=O)c3cnc(Nc4cc(C)cc(C)c4)nc3C2)cc1 (centres undefined),89.3%
22,COc1ccc(NC(=O)CSC2CCCCC2)cc1,105%

row,SMILES,viability
1,O=C(N/N=C/c1c(F)c(F)c(F)c(F)c1F)c1cccc(S(=O)(=O)N2CCOCC2)c1,84.2%
2,COc1ccc(NC(=O)c2oc3ccc(S(=O)(=O)N4CCOCC4)cc3c2C)cc1,98.4%
3,COc1cc2cc(C(c3nnnn3C(C)(C)C)N3CCc4ccccc43)c(=O)[nH]c2cc1OC (centres undefined),87.3%
4,COc1ccc(C2=NC(=O)/C(=C\c3cc(OC)c(OC)c(OC)c3)O2)cc1,97.4%
5,CCCCOC(=O)c1ccc(NC(=S)NC(=O)c2c(Br)c(C)nn2C)cc1,100%
6,CN(CCO)c1cc(Sc2nc3ccccc3s2)c2nonc2c1[N+](=O)[O-],88.1%
7,CCCSC1=C(C#N)C(c2ccc(Cl)cc2Cl)CC(=O)N1 (centres undefined),87.4%
8,CN(C(=O)COC(=O)/C=C/c1ccc(Cl)c(Cl)c1)c1c(N)n(Cc2ccccc2)c(=O)[nH]c1=O,101%
9,C=CCOc1c(Br)cc(CNc2nccs2)cc1OC,80.1%
10,O=C(CCc1nnc(CCCc2ccccc2)o1)NCCCC1CCCC1,93.3%
11,COc1ccc(N/C=C(\C2OC(=O)c3ccccc32)[N+](=O)[O-])cc1 (centres undefined),103%
12,COc1ccc(N=N/C(=C\O)C(=O)c2cccs2)cc1,101%
13,Cc1nc(SCC(=O)Nc2ccc(OCc3ccccc3)cc2)n[nH]1,91.9%
14,C=CCc1cccc2cc(C(=O)OCC(=O)c3ccccc3)c(=O)oc12,104%
15,Cn1ccnc1C(=O)C1CCCN(Cc2cn[nH]c2-c2ccc(-c3ccccc3)cc2)C1 (centres undefined),86.1%
16,CC(=O)c1cccc(Nc2nc(-c3cccnc3)cs2)c1,81%
17,O=C(OCc1csc(Nc2ccccc2)n1)c1ccc(Cl)cc1,90.1%
18,O=C(/C=C/c1ccc([N+](=O)[O-])cc1)NC1CC2CCC1C2 (centres undefined),89%
19,CC(C)Oc1ccc(C(=O)N/N=C/c2ccc(-c3ccc(S(=O)(=O)Nc4ncccn4)cc3)o2)cc1,87%
20,O=C(c1ccc([N+](=O)[O-])s1)N1CCN(c2ccc(C(F)(F)F)cn2)CC1,90%
21,O=c1[nH]c(CN2CC=C(c3ccccc3)CC2)nc2cc(C(F)(F)F)ccc12,107%
22,CC(C)CNC(=S)NC(=O)c1csc([N+](=O)[O-])c1,96.9%

row,SMILES,viability
1,O=C(Nc1cc(C(F)(F)F)ccc1Cl)C(Sc1cccc[n+]1[O-])c1ccccc1 (centres undefined),85.9%
2,CC1(C)CC(=O)c2cc(C(=O)NNc3ccccc3)c(=O)n(-c3ccccc3)c2C1,96.8%
3,COc1ccc(NC(=O)CSc2nnc(-c3ccccn3)n2N)cc1Cl,92%
4,CSc1nn(-c2ccc(C(=O)OCC(=O)NC(=O)NC(C)C)cc2)c(=S)s1,86.6%
5,COc1cc2c(cc1OC)CN(CCC(=O)c1ccc(Br)cc1)CC2,96.2%
6,C#CCCc1cscc1/C=[N+](\[O-])c1ccc(C(=O)OCC)cc1,102%
7,Cn1cnnc1SCc1ccc(-c2ccc(Br)cc2)o1,92.6%
8,Cc1ccc(NC(=O)/C(Cl)=C\c2ccccc2)cc1,97.2%
9,CCc1ccc(/C=C2/C(=O)N(C)C(=S)N2CC(=O)OC)s1,99.8%
10,Oc1ccc(/C=N/n2c3ccccc3c3ccccc32)cc1,81.2%
11,Cc1ccc(N2C(=O)C(F)(F)C2c2ccccc2)cc1 (centres undefined),95.3%
12,COc1ccccc1N1CCN(/N=C/C(Cl)=C/c2ccccc2)CC1,84.9%
13,OCCN(/C=N/c1nc(-c2ccc(Br)cc2)cs1)CCO,91.9%
14,CCOC(=O)c1cc2cc3ccccc3cc2oc1=O,95.8%
15,CCOC(=O)c1cnc(SC2CCc3ccccc3C2=O)nc1N (centres undefined),89.5%
16,CC(Oc1cc2oc(=O)c3c(c2cc1Cl)CCCC3)C(=O)NCc1ccccn1 (centres undefined),81.3%
17,CCOC(=O)C1CCN(c2cc3c(cc2NC(=O)c2ccccc2Cl)n(C)c(=O)n3C)CC1,95.7%
18,CCN(CC(=O)NCc1cccs1)C(=O)c1ccc([N+](=O)[O-])o1,87.3%
19,CC1=NN(c2ccc(C)c(C)c2)C(=O)/C1=C\C=C\c1ccc([N+](=O)[O-])o1,96.5%
20,CC(C)=N/N=C1/NC(=O)C(Cc2ccccc2)S1 (centres undefined),98.5%
21,Cc1cc(Nc2ccccc2)c2c([N+](=O)[O-])ccc(C)c2n1,101%
22,O=c1c2cc(-c3ccccc3)sc2ncn1/N=C/c1ccco1,99.8%

row,SMILES,viability
1,Cc1ccc(N/N=C/C=C/c2ccco2)cc1,94.5%
2,CCOC(=O)c1nc2sc3c(c2c(=O)[nH]1)CCC(C)C3 (centres undefined),97.1%
3,CCOC(=O)CCCNC(=O)COC(=O)c1cc(Br)c(Br)s1,100%
4,CCOC(=O)CSc1nn(-c2ccccc2)c(=S)s1,97.1%
5,CCOC(=O)CSc1nnc(SCCN2C(=O)c3ccccc3C2=O)s1,104%
6,Cc1ccc2c(c1)C1C[N+](C)(CC(=O)c3ccc(Cl)cc3Cl)CCC1N2C(=O)c1ccc(F)cc1 (centres undefined),90%
7,COC(=O)COc1ccc(-c2ccccc2)cc1C=O,91.1%
8,CCCCCCCCSc1nnc(CSc2nc3nc(C)cc(C)n3n2)o1,93%
9,Cc1cc(C)c2cc(C(=O)Nc3ccc(C)c(F)c3)[nH]c2c1,97.5%
10,COC(=O)c1ccc(N/C(C)=C/C(=O)c2ccc(C)o2)cc1,95.1%
11,Cc1ccccc1NC(=O)Cc1nc(COC(=O)/C=C/c2ccccc2)cs1,87.3%
12,COC(=O)c1cc(/C=C/c2ccccc2)on1,103%
13,N#Cc1c(SCC(N)=O)nsc1SCc1ccccc1Cl,102%
14,O=C(CN1CCN(c2nc(-c3ccc(F)cc3)cs2)CC1)NCc1ccc2c(c1)OCO2,82.4%
15,CCCCOc1ccc(-c2nnn(C(C)C(=O)OCC)n2)cc1 (centres undefined),94.5%
16,CC1CCc2c(C(=O)Nc3nccs3)csc2C1 (centres undefined),90%
17,Cc1cccc(N2CCN(CC(=O)Nc3nccs3)CC2)c1C,83.5%
18,Nc1ccc2cc(Br)ccc2c1,89.6%
19,COC(=O)c1ccc(N/N=C/c2cc([N+](=O)[O-])cc(OC)c2O)cc1,92.8%
20,CC1CCN(C(=O)c2ccc(-c3ccccc3Cl)o2)CC1,82.7%
21,COC(=O)Cc1ccc(NC(=O)c2ccc(Br)o2)cc1,90.5%
